In PubChem BioAssay (NCI):
Compounds without any hit were thinned out: in the full panel of roughly 83,000, 20% have a hit.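 Cell lines were cultured in 96-well plates, exposed to a single compound concentration, and assessed for percent growth 48 hours later.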 The source made the active and inactive calls.

These compounds were tested on NCI/ADR-RES ovarian (assay: NCI-60 one-dose screen, 48 h (100 = growth as untreated, 0 = no growth, -100 = all killed)). Details: 10 µM.
Protocol: Growth inhibition of the NCI/ADR-RES human […] tumor cell line is measured as a screen for anti-cancer activity. Cells are grown in 96 well plates and exposed to the test compound for 48 hours. Compounds are tested at a single concentration, which is 10^-5 M for most compounds. The reported endpoint is percent growth (GI% or GIPRCNT), where numbers from 0 - 100% represent growth inhibition, and numbers from -100% - 0 represent cell death. For example, a value of 40 represents 60% growth inhibition. A value of 0 means no net growth occurred over the course of the experiment. A value of -40 indicates 40% of cells at the beginning of the experiment died by the end of the experiment. A value of -100 means all cells are dead at the end of the experiment.
NCI-60 Human Tumor Cell Lines Screen was performed using the standard one-dose NCI protocol, which is described in more detail at https://dtp.cancer.gov/discovery_development/nci-60/default.htm.
Compounds with GIPRCNT values below 10 were considered active. Activity score was based on GIPRCNT using the following formula: […]
Score is 0 for GIPRCNT values of 100 or above, 50 for GIPRCNT values of 0, and 100 for GIPRCNT values of -100.

Q: With `FC(F)(F)c1ccc(-c2ncc(-c3ccc(C(F)(F)F)cc3)c(NCc3cc(C(F)(F)F)cc(C(F)(F)F)c3)n2)cc1` as the compound, how does the growth read?
A: The growth was 68.5% (inactive).

Q: For `N#C/C(=C/c1cc([N+](=O)[O-])ccc1Cl)C(N)=O`, which growth is on record?
A: The growth was 98.2% (inactive).

Q: With `COc1cccc(C(=O)NNc2nc(N3CCN(C4CCCCC4)CC3)nc(N3CCN(C(c4ccccc4)c4ccccc4)CC3)n2)c1` as the compound, how does the growth read?
A: The growth was 31.1% (inactive).

Q: With `Cc1ccc([P+](Cc2ccccc2)(c2ccccc2)c2ccccc2)cc1` as the compound, how does the growth read?
A: The growth was 101% (inactive).

Q: With `Fc1ccc2[nH]c3c(NCCCN4CCOCC4)ncnc3c2c1` as the compound, how does the growth read?
A: Its growth is 72.7% (inactive).

Q: For `NC(=O)c1ccc(Br)o1`, which growth is on record?
A: The growth was 96.8% (inactive).

Q: Which growth does the source give for `COc1ccc(C2C=C(c3ccc(Cl)c(Cl)c3)N=C3SC(C)=CN32)cc1` (stereo not given) here?
A: Its growth is 107% (inactive).

Q: How did the growth turn out when `O=C(O)CCCN1C(=O)NC2(C1=O)c1ccccc1-c1ccccc12` was run?
A: The growth was 96.8% (inactive).

Q: `CCCCCCCCCCCCc1ccc(C(=O)/C=C/C(=O)O)cc1` was tested. Which growth did it give?
A: The growth was 100% (inactive).

Q: How did the growth turn out when `O=C(Nc1ccc(OS(=O)(=O)Cc2ccccc2)cc1)C12CC3CC(CC(C3)C1)C2` was run?
A: Its growth is 84.4% (inactive).

Q: Which growth does the source give for `O=C(C=P(c1ccccc1)(c1ccccc1)c1ccccc1)c1ccc(Br)cc1` here?
A: Its growth is 79.9% (inactive).

Q: How did the growth turn out when `O=C(O)c1ccc(CNc2ccc(C(=O)CCl)cc2)cc1` was run?
A: Its growth is 123% (inactive).

Q: With `CCCCCC(CCC)COC(=O)c1ccc(OC)cc1` (stereo not given) as the compound, how does the growth read?
A: The growth was 103% (inactive).

Q: With `O=C1/C(=C/c2ccc(O)cc2)Cc2ccc(Cl)cc21` as the compound, how does the growth read?
A: Its growth is 94.2% (inactive).

Q: For `COc1cc(/C=C/C(=O)c2cc(-c3ccc(F)cc3)ccc2O)cc(OC)c1OC`, which growth is on record?
A: The growth was 72.1% (inactive).

Q: Which growth does the source give for `COc1cccc2c1O/C(=C\c1ncc([N+](=O)[O-])n1C)C2=O` here?
A: Its growth is -3.54% (active).

Q: `C[n+]1c(/C=C/c2c[nH]c3ccccc23)ccc2ccccc21` was tested. Which growth did it give?
A: The growth was 100% (inactive).

Q: With `COc1ccc(S(=O)(=O)Nc2ccc(OCc3nnc(-c4ccc(Cl)cc4)o3)c(F)c2)cc1` as the compound, how does the growth read?
A: The growth was 45.7% (inactive).

Q: Which growth does the source give for `CC(C)OCc1cc(CN2CCN(c3cccc(Cl)c3)CC2)c(O)c2ncccc12` here?
A: Its growth is -27.3% (active).

Q: For `CCCc1ccnc(NS(=O)(=O)c2ccc(N)cc2)n1`, which growth is on record?
A: The growth was 112% (inactive).

Q: `O=NN(CC(=O)N/N=C/C=C\c1ccccc1)CC(=O)N/N=C/C=C/c1ccccc1` was tested. Which growth did it give?
A: The growth was 103% (inactive).

Q: For `COC1OC2COC(c3ccccc3)OC2C(=O)C1NC(=O)c1ccccc1` (stereo not given), which growth is on record?
A: The growth was 103% (inactive).

Q: `COC(=O)[C@]12CC[C@@H](C)[C@H](C)[C@@H]1C1=CC[C@@H]3[C@@]4(C)C/C(=N\O)[C@H](O)[C@@]5(C)COC(=C45)C[C@@]3(C)[C@]1(C)CC2` was tested. Which growth did it give?
A: The growth was -62.5% (active).

Q: `N#Cc1cnc2ccc(NCc3cnc[nH]3)cc2c1Nc1ccc(F)c(Cl)c1` was tested. Which growth did it give?
A: The growth was 98.7% (inactive).

Q: Which growth does the source give for `CC(C)(C)c1ccc(OCCCCCCN2CCNCC2)cc1` here?
A: The growth was 79.7% (inactive).

Q: `Clc1cc(Cl)c(OCCCCCCN2CCNCC2)c(Cl)c1` was tested. Which growth did it give?
A: Its growth is 75.8% (inactive).

Q: For `Cc1ccc2nc(-c3ccc(OCC(=O)N=Nc4c(O)[nH]c5ccccc45)cc3)[nH]c2c1`, which growth is on record?
A: The growth was 89.9% (inactive).

Q: With `O=C(Nc1cccc(C(F)(F)F)c1)C(Cl)Cl` as the compound, how does the growth read?
A: The growth was 104% (inactive).

Q: Which growth does the source give for `C[N+]1(CC2CO2)CCCCCC1` (stereo not given) here?
A: Its growth is 113% (inactive).

Q: `O=C(O)CCCCSCCCCC(=O)O` was tested. Which growth did it give?
A: The growth was 109% (inactive).

Q: How did the growth turn out when `Nc1ccn([C@@H]2O[C@H](COP(=O)(O)O[C@@H]3C[C@H](n4cc(F)c(=O)[nH]c4=O)O[C@@H]3COP(=O)(O)O[C@@H]3C[C@H](n4cc(F)c(=O)[nH]c4=O)O[C@@H]3COP(=O)(O)O[C@@H]3C[C@H](n4cc(F)c(=O)[nH]c4=O)O[C@@H]3COP(=O)(O)O[C@@H]3C[C@H](n4cc(F)c(=O)[nH]c4=O)O[C@@H]3COP(=O)(O)O[C@@H]3C[C@H](n4cc(F)c(=O)[nH]c4=O)O[C@@H]3COP(=O)(O)O[C@@H]3C[C@H](n4cc(F)c(=O)[nH]c4=O)O[C@@H]3COP(=O)(O)O[C@@H]3C[C@H](n4cc(F)c(=O)[nH]c4=O)O[C@@H]3COP(=O)(O)O[C@@H]3C[C@H](n4cc(F)c(=O)[nH]c4=O)O[C@@H]3COP(=O)(O)O[C@@H]3C[C@H](n4cc(F)c(=O)[nH]c4=O)O[C@@H]3COP(=O)(O)O[C@@H]3C[C@H](n4cc(F)c(=O)[nH]c4=O)O[C@@H]3COP(=O)(O)OCCOCCOCCOCCOCCOCCO)[C@H](O)C2O)c(=O)n1` (stereo not given in full) was run?
A: The growth was 39.5% (inactive).

Q: `O=C(CCCC(=O)N/N=C/c1cc(Cl)ccc1O)N/N=C\c1cc(Cl)ccc1O` was tested. Which growth did it give?
A: The growth was 14.1% (inactive).

Q: With `Cc1[nH]nc2c(=S)[nH]c(=O)[nH]c12` as the compound, how does the growth read?
A: Its growth is 100% (inactive).

Q: For `CCCCCCN=C(N)CCCCCCCCCCC(N)=NCCCCCC`, which growth is on record?
A: The growth was 84% (inactive).

Q: For `CCCCn1c(=O)[nH]c2c(c1=O)C(c1ccc(Cl)cc1)c1c([nH]c(=O)n(CCCC)c1=O)N2`, which growth is on record?
A: Its growth is 98.6% (inactive).

Q: `O=C1/C(=C/c2ccc([N+](=O)[O-])s2)Oc2ccc(Cl)cc21` was tested. Which growth did it give?
A: The growth was 4.88% (active).

Q: How did the growth turn out when `COc1cc(NS(C)(=O)=O)ccc1Nc1c2ccc(Cl)cc2nc2c(OC)cccc12` was run?
A: Its growth is 25.8% (inactive).

Q: With `COc1c(C)c(C)c(OC)c2c1[nH]c(=O)c1c3cccnc3cn21` as the compound, how does the growth read?
A: The growth was 110% (inactive).

Q: Which growth does the source give for `COc1cc(CSc2nc3ccc(Cl)cc3c(=O)n2-c2ccccc2)cc(OC)c1OC` here?
A: The growth was 75.5% (inactive).

Q: With `COc1ccc(-c2nnc(COc3ccc(NC(=O)Nc4cccc(C(F)(F)F)c4)cc3F)o2)cc1` as the compound, how does the growth read?
A: The growth was 54.8% (inactive).
